An excerpt weighted towards active compounds, which were near 0.88% of everything screened.
TRHR enhancer-1: allosterically enhances the human TRH receptor; 360,000 tested, 0.66% active; P34981; enhancement, % at 2 µM; TRHR cells, fluo-8 calcium fluorescence, EC20 TRH enhancement; AID 493056; in the data active means enhancement above about 30%; further: 0% is about no effect
Target sequence (P34981 whole entry, looked up): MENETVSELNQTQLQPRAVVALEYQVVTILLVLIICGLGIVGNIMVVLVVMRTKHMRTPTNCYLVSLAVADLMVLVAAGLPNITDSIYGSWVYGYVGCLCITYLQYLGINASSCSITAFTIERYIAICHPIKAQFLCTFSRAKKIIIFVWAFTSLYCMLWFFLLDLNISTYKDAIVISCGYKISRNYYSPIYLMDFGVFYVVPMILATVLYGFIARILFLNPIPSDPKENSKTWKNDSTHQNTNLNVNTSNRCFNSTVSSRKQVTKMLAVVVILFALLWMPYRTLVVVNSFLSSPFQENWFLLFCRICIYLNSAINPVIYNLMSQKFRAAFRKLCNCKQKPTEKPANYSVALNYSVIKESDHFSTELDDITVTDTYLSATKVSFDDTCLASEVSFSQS
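Enhancer read-out: after compound pinning and an initial kinetic agonist-mode read, an EC20 of TRH (10 nM final) was injected and fluo-8 calcium signal (Ex 480/Em 530) followed at 1 s/cycle for 100 cycles in TRHR-expressing cells.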
TRHR agonist-1: activates the human TRH receptor; activation, % at 2 µM; 360,000 tested, 0.18% active; TRHR cells, calcium flux fluo-8, FDSS agonist mode; in the data active means activation above about 30%; further: 0% is about no effect
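TRHR-expressing cells, plated overnight in medium with 10% serum, were loaded with fluo-8 calcium dye at room temperature. After a 10 s baseline, library compound was pin-added and calcium release was recorded kinetically (ex 480/em 530) as agonist response.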
Epigenetic reg: derepresses silenced GFP reporter in murine cells. murine LDR cells, GFP reporter derepression, 30 h. AID 1865. Potency, µM (doses to about 53.9 µM), for the others: at the highest dose GFP activation, hits mostly activators. 280,000 tested, 0.2% active; further: potency means the concentration at half of the fitted maximal effect; % of control where 0% means no effect; nearly all actives have a fitted effect of over 60% in size
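In this reporter-derepression format, murine cells bearing a silenced integrated CMV-GFP locus incubate with test compound (30 h, 37 C), then are washed and imaged; fluorescent objects of 20–120 um count as induced cells.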
CBFb RUNX1 block: blocks binding between human CBF-beta and RUNX1; Q01196+Q13951; AlphaScreen CBFb-His/RUNX1-biotin binding, biochemical; Potency, µM (titrated, usually from 59.8 µM), inactives show at the highest dose activity, negative = inhibition, most hits filed as inhibitors; 230,000 tested, under 10 active; AID 1477; further: % of control where 0% means no effect
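Compounds were screened at multiple concentrations against a preformed CBF-beta(His)/RUNX1(biotin) complex (30 nM of each) for 15 min at room temperature, followed by 90 min with nickel and streptavidin beads and AlphaScreen reading.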
IL2 activator: activates IL-2 in a cell-based reporter assay | 360,000 tested, 0.065% active | activation, % (series mostly up to about 46 µM) | AID 652025 | IL-2 activation reporter assay, cell-based qHTS; stimulated with anti-CD3/CD4/CD28 beads; in transgenic mouse T cells; in the data active means activation above about 50%; inconclusive means mostly about 30% to 49%; further: 0% is about no effect
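First, unstimulated transgenic mouse T cells were exposed to compound for 60 min. Next, anti-CD3/anti-CD4-coated beads with anti-CD28 were added. Finally, after 18 h at 37 degrees C, EGFP and DsRed were imaged.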
MBNL1-CUG inh: inhibitors of human MBNL1 binding to CUG repeat RNA. TR-FRET MBNL1-His/biotin-(CUG)12 binding, 665/545 ratio. Potency, µM (top dose mostly 57.5 µM), for inactives: top-dose activity change, negative = inhibition, usual class: inhibitors. 280,000 tested, 0.036% active. AID 2675; active means well fitted inhibition curve with a large enough effect in the signal ratio, with a control signal flat, not every such curve was filed as active; inconclusive means small, poorly fitted or top-dose-only effect, or effect the other way, or a change in a side signal; inactive means no such curve, though single readings can be large or run the other way; the % refers to the signal ratio; further: potency means the concentration at half of the fitted maximal effect; on the % scale 0 is the no-effect control and ±100 the full control effect
Target sequence (Q9NR56 whole entry, looked up): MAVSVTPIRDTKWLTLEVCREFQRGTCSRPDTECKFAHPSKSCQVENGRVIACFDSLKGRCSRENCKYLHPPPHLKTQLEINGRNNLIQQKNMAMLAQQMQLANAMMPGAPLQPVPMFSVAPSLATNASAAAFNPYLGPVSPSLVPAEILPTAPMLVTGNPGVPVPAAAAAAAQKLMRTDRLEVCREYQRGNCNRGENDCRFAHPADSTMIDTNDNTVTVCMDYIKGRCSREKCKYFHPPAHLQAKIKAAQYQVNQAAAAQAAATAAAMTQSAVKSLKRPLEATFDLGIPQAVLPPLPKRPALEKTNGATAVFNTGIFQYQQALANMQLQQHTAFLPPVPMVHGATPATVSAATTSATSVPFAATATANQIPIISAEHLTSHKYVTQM
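TR-FRET readout: Ex 340 nm, 665/545 nm emission ratio, normalized to buffer-only (basal) and MBNL1-(CUG)12 controls. Complex of MBNL1-His with Biotin-(CUG)12, compounds 92 nM–58 uM, incubated 60 min at room temperature.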
TRHR enhancer-2: confirmation of human TRH receptor allosteric enhancers; shares compounds with TRHR enhancer-1; TRH receptor cell assay, enhancer confirmation qHTS; activity change, negative = inhibition, % at 46.1 µM; 970 tested, under 10 active; AID 493076;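 further: compound effect scored on response to added TRH at EC20 of 10 nM; 0% is about no effect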
TRHR agonist-2: confirmation of human TRH receptor agonists. shares compounds with TRHR enhancer-1. TRHR-expressing cells, agonist activation read-out. Potency, µM (titrated, usually from 46.1 µM), for inactives: at the highest dose activation, usual class: activators. 970 tested, 8% active; further: potency means the concentration at half of the fitted maximal effect; 0% is about no effect; nearly all actives have a fitted effect of over 75% in size
* = called active by the depositor; u = inconclusive; x = not tested or not shown; [ ] = remark or other dose. Unless noted, the call rests on the fitted dose curve; in most records, active means well fitted curve in the direction sought with a large enough effect; inconclusive means small, poorly fitted or top-dose-only effect, or another doubt; inactive means no such curve, though single readings can be large; an effect the other way counts as inactive or inconclusive.

SMILES	TRHR enhancer-1	TRHR agonist-1	Epigenetic reg	CBFb RUNX1 block	IL2 activator	MBNL1-CUG inh	TRHR enhancer-2	TRHR agonist-2
Cc1ccc(/C(C#N)=C\c2ccc(N3CCOCC3)o2)cc1	-7.0	13.3	u	-16.4%	-0.4	15.6%	x	x
CN1CCN(C(=S)NC(=O)c2cccc([N+](=O)[O-])c2)CC1	49.9*	0.3	x	x	1.3	u	-2.9	-0.7%
COc1ccc(COC(=O)C2=C(C)NC(=O)NC2c2ccccc2OC(C)C)cc1 (stereo unspecified)	47.5*	0.7	x	x	-0.9	0.6%	-3.4	3.0%
Cc1cc(Nc2cccc(C(F)(F)F)c2)nc2ccc(NC(=O)c3ccc(N(C)C)cc3)cc12	-3.2	0.0	0.1%	x	x	x	x	x
COc1cc(/C=C2\SC(=N)N(c3ccc4c(c3)OCO4)C2=O)cc(OC)c1O	5.3	44.6*	0.0%	-4.3%	-2.8	-1.4%	1.1	u
CCn1c2ccccc2c2cc(CNCCCN3CCOCC3)ccc21	42.6*	-0.2	x	x	-0.2	-15.0%	14.3	2.8%
COc1ccc(Cl)cc1S(=O)(=O)N1CCN(S(=O)(=O)c2ccc3c(c2)OCCO3)CC1	4.7	-0.3	x	x	x	x	x	x
CCOc1ccc(-c2cc(C(=O)OC)nc3c2c(=O)n(C)c(=O)n3C)cc1	43.2*	0.0	0.1%	8.6%	0.6	2.2%	-6.5	0.3%
O=c1c2ccccc2c(/C=N/NS(=O)(=O)c2ccccc2)c(O)n1-c1ccccn1	27.1	31.6*	1.1%	-1.7%	-2.4	17.7%	-6.2	3.6%
COC(=O)C1=C(C(=O)c2ccccc2)C(c2ccccc2)n2nnnc2N1 (stereo unspecified)	62.2*	0.5	-1.9%[10.1 µM]	2.3%	-0.5	11.3%	1.1	-0.7%
CCc1c(C)sc2c1CCN(C(=O)Nc1ccc(F)c(Cl)c1)C2c1ccc(F)cc1 (stereo unspecified)	-2.6	0.8	-6.6%	x	x	x	x	x
COc1ccc(CNC(=O)Cn2ncc3c(=O)oc4ccc(C)cc4c32)c(OC)c1	1.2	-1.7	-3.0%	x	x	x	x	x
CC(=O)N(C(C)=O)N1C(=O)c2cccc3c(N4CCOCC4)ccc(c23)C1=O	-0.5	14.6	3.4%	0.3%	-0.5	u	x	x
COC(=O)CN1C(C(=O)c2ccccc2)=C(OC(=O)c2ccccc2)c2ccccc2S1(=O)=O	-5.4	1.5	0.8%	x	x	x	x	x
CCOc1ccc(NC(=O)Nc2nc3ccc(S(C)(=O)=O)cc3s2)cc1	58.2*	0.8	x	x	-0.7	52.5%	-1.4	-0.7%
Cc1cccc(N2CCN(C(=O)c3cn(C4CCCCC4)c(=O)c4c3c3ccccc3n4C)CC2)c1C	3.4	0.8	2.8%	x	x	x	x	x
CC(CCc1ccccc1)NC(=O)Cn1cccc1C(=O)c1ccccc1 (stereo unspecified)	45.8*	-0.9	x	x	-2.1	-1.5%	u	2.7%
CCOC(=O)c1[nH]c(C)c(C(=O)OCC)c1C	19.0	-1.2	-1.4%	3.0%	-3.0	-9.7%	x	x
CCOC(=O)c1[nH]c2c(c1Cc1ccccc1OC)C(=O)CC(c1ccc(OC)cc1)C2 (stereo unspecified)	-5.9	1.1	-0.1%	x	x	x	x	x
Cc1c(NC(=O)Cn2nc(C(F)(F)F)c3c2CCCC3)c(=O)n(-c2ccccc2)n1C	58.5*	0.0	-1.1%	7.4%	-2.1	4.9%	-10.0	-0.7%
CCc1ccc(NC(=S)N2CCN(C)CC2)cc1	58.3*	0.5	x	x	-2.3	-0.4%	3.8	-0.5%
COC(=O)c1cc(S(=O)(=O)N2CCN(c3ccccc3)CC2)c[nH]1	-2.5	0.8	x	x	-2.2	-19.7%	x	x
S=C(NCc1ccco1)N1CCOCC1	-0.2	0.1	0.3%	x	2.6	-1.9%	x	x
CC(C)(C)NC(=O)CCn1nc(-c2ccc(Cl)cc2)c2ccccc2c1=O	-5.4	-0.5	x	x	2.3	-1.5%	x	x
CCN(CC)c1ccc(NC(=O)COCc2cc(-c3ccc4c(c3)OCO4)on2)c(C)c1	-8.7	-0.3	-0.4%	x	x	x	x	x
SMILES	TRHR enhancer-1	TRHR agonist-1	Epigenetic reg	CBFb RUNX1 block	IL2 activator	MBNL1-CUG inh	TRHR enhancer-2	TRHR agonist-2
COc1cccc(NS(=O)(=O)c2ccc3c(c2)N(C(C)=O)CCO3)c1	103.9*	0.3	x	x	-0.8	-5.7%	-0.8	-0.6%
Cc1c(C(=O)N2CCC(C)CC2)c(S(=O)(=O)Nc2ccc(OC(F)(F)F)cc2)c(C)n1C	-1.6	-0.1	0.4%	x	x	x	x	x
CCOC(=O)N1CCc2c(sc3c2c(=O)n(-c2ccc(CC)cc2)c(=O)n3CC(=O)c2ccc(F)cc2)C1	-12.2	0.6	2.4%	x	x	x	x	x
CCCCCn1c(CN2CC(C)OC(C)C2)nc2c1c(=O)n(C)c(=O)n2C (stereo unspecified)	42.2*	0.1	1.3%	2.7%	0.0	-2.8%	8.8	0.5%
CCOCC(=O)Nc1ccc(C)c(Cl)c1	62.4*	-0.6	-1.4%	-2.0%	-2.5	8.9%	-6.5	1.6%
O=C(CCc1nc2ccccc2c(=O)[nH]1)Nc1ccc(N2CCCCC2)cc1	3.4	-0.3	-3.5%	-4.6%	-0.8	-10.8%	x	x
O=C(C1=NN(c2ccccc2)C2C(=O)N(c3ccc(Cl)cc3)C(=O)C12)c1ccccc1 (stereo unspecified)	-7.9	-0.3	-1.0%	-13.4%	-0.4	-5.4%	x	x
CC1(C)CC(=O)c2c(oc3c(Cl)cc(NS(=O)(=O)c4ccc(Cl)cc4)cc23)C1	-0.6	0.2	-0.1%	x	x	x	x	x
COC(=O)CN(c1nc(C)cc(OC)n1)S(=O)(=O)c1ccccc1	68.1*	-0.6	-2.1%	5.3%	-3.6	-2.8%	-7.2	1.5%
CCOC(=O)C1=C(CNCCc2ccc(Cl)cc2)NC(=O)NC1c1ccc2c(c1)OCO2 (stereo unspecified)	41.4*	0.4	0.9%	-5.8%	-0.2	-2.9%	7.0	u
CC1CCCC(NC(=O)C2c3ccccc3C(=O)N2Cc2cccs2)C1C (stereo unspecified)	44.2*	0.0	0.0%	5.0%	-0.5	x	-13.6	1.4%
CCc1ccccc1NC(=O)[C@H](Cc1ccccc1)N1Cc2ccccc2C1=O	3.6	0.0	-0.3%	x	x	x	x	x
Cc1occc1C(=O)NNC(=O)Nc1ccc(Cl)c(Cl)c1	-0.9	0.2	1.0%	1.3%	-2.3	u	x	x
CCC(C)n1c(=N)c(C(=O)NCc2ccccc2)cc2c(=O)n3cc(C)ccc3nc21 (stereo unspecified)	28.5	-0.4	0.6%	x	x	x	x	x

Screens as filed in PubChem.
